Data taken from the supplement of paper PMC7393113.
Structures can show the parent of a compound that is named as a salt. ± gives the standard deviation of the averaged measurements.

tested on: iBMDM (immortalised mouse bone-marrow-derived macrophages), LPS-stimulated; assay: mitochondrial superoxide (MitoSOX fluorescence) fold increase over unstimulated control; higher = more LPS-induced mitochondrial ROS (less inhibition); settings: inhibitor concentration: 500 nM; LPS: 100 ng/ml; time after LPS: 4 h
Summary of the method: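 Immortalised mouse bone-marrow-derived macrophages were seeded in triplicate in black 96-well plates and moved to phenol-red-free 1% FCS/DMEM for 20 h. They were pretreated 30 min with kinase inhibitors (500 nM), loaded with 1 μM MitoSox for 10 min, then given LPS (100 ng/ml). Fluorescence (excitation/emission 510/580 nm, ClarioStar plate reader) was read every 60 min for 4 h. Mitochondrial superoxide is fold induction over untreated control macrophages, averaged over three replicates.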

SMILES	mitochondrial superoxide
O=C(c1ccc(Nc2nccc(-c3cc4ccccc4s3)n2)cc1)N1CCC(N2CCCC2)CC1 [IKK-16 (IKK Inhibitor VII)]	1.16 ± 0.17
Cc1cc(Nc2cc(N3CCN(C)CC3)nc(Sc3ccc(NC(=O)C4CC4)cc3)n2)n[nH]1 [VX-680 (Tozasertib, MK-0457)]	1.73 ± 0.033
CNC(=O)c1c(F)cccc1Nc1nc(Nc2cc3c(cc2OC)CCN3C(=O)CN(C)C)nc2[nH]ccc12	1.64 ± 0.015
Nc1ccc(C(=O)Nc2cccc(-c3nc(N4CCOCC4)c4oc5ncccc5c4n3)c2)cn1	1.24 ± 0.028
COc1cc(Nc2ncc(F)c(Nc3ccc4c(n3)NC(=O)C(C)(C)O4)n2)cc(OC)c1OC [R406 (free base)]	1.29 ± 0.065
CC(C)(C)c1cc(NC(=O)Nc2ccc(-c3cn4c(n3)sc3cc(OCCN5CCOCC5)ccc34)cc2)no1 [Quizartinib (AC220)]	1.31 ± 0.042
CCc1nc(-c2cccc(C)c2)c(-c2ccnc(NC(=O)c3ccccc3)c2)s1	1.18 ± 0.04
CN1CC[C@H](c2c(O)cc(O)c3c(=O)cc(-c4ccccc4Cl)oc23)[C@H](O)C1 [Flavopiridol HCl]	1.71 ± 0.06
CC(C)CCN1c2nc(Nc3cc(F)c(O)c(F)c3)ncc2N(C)C(=O)C1C (centres undefined)	1.321 ± 0.0097
COC(=O)Nc1ccc(-c2nc(N3CCOCC3)c3cnn(C4CCN(C(=O)OC)CC4)c3n2)cc1	1.14 ± 0.024
CN1CCN(S(=O)(=O)c2ccc(-c3cnc(N)c(C(=O)Nc4cccnc4)n3)cc2)CC1	1.63 ± 0.03
O=c1c(-c2ccc(O)cc2)coc2cc(O)cc(O)c12 [Genistein]	1.36 ± 0.15
CC(C)(O)CC(=O)NCCn1ccc2ncnc(Nc3ccc(Oc4cccc(C(F)(F)F)c4)c(Cl)c3)c21	1.62 ± 0.14
COc1cccc(-c2cc(=O)c3ccccc3o2)c1N	1.67 ± 0.04
Cn1cc(-c2[nH]c3cc(NC(=O)[C@H](N)C4CCCCC4)cc4c3c2C=NNC4=O)cn1	1.27 ± 0.029
Cc1ccc(-n2nc(C(C)(C)C)cc2NC(=O)Nc2ccc(OCCN3CCOCC3)c3ccccc23)cc1 [BIRB 796 (Doramapimod)]	1.22 ± 0.032
Cc1ccc(-c2nn(C(C)(C)C)c3ncnc(N)c23)cc1	1.34 ± 0.046

SMILES	mitochondrial superoxide
COc1cc(OC)c(/C=C/S(=O)(=O)Cc2ccc(OC)c(NCC(=O)O)c2)c(OC)c1	1.23 ± 0.086
C=CC(=O)N1CCC[C@@H](n2nc(-c3ccc(Oc4ccccc4)cc3)c3c(N)ncnc32)C1	1.46 ± 0.043
COc1cc2/c(=N/c3ccc(Br)cc3F)nc[nH]c2cc1OCC1CCN(C)CC1 [Vandetanib (ZD6474)]	1.7 ± 0.077
COc1ccc2c(Oc3ccc(NC(=O)c4c(C)n(CC(C)(C)O)n(-c5ccccc5)c4=O)nc3)ccnc2c1	1.391 ± 0.0084
O=C1c2ccc(Nc3ccc(F)cc3F)cc2CCc2ccc(OC[C@H](O)CO)cc21 [Skepinone-L]	1.62 ± 0.049
CO[C@H]1C[C@@H]2CC[C@@H](C)[C@@](O)(O2)C(=O)C(=O)N2CCCC[C@H]2C(=O)O[C@H]([C@H](C)C[C@@H]2CC[C@@H](OCCO)[C@H](OC)C2)CC(=O)[C@H](C)/C=C(\C)[C@@H](O)[C@@H](OC)C(=O)[C@H](C)C[C@H](C)/C=C/C=C/C=C/1C [Everolimus (RAD001)]	1.5 ± 0.06
Cc1[nH]c(/C=C2\C(=O)Nc3ccc(S(=O)(=O)N(C)c4cccc(Cl)c4)cc32)c(C)c1C(=O)N1CCN(C)CC1	1.67 ± 0.27
Nc1nc(N)c2nc(-c3cccc(O)c3)cnc2n1	1.09 ± 0.046
O=C(Cc1ccc(-c2ccc(OCCN3CCOCC3)cc2)cn1)NCc1ccccc1	1.61 ± 0.11
Oc1ccc2ccccc2c1SSc1c(O)ccc2ccccc12	1.32 ± 0.015
Cc1cn(-c2cc(NC(=O)c3ccc(C)c(Nc4nccc(-c5cccnc5)n4)c3)cc(C(F)(F)F)c2)cn1 [Nilotinib (AMN-107)]	1.65 ± 0.1
CN(C)c1ccc(-c2nc3ncc(Cl)c(N4CCN(CC(=O)Nc5nccs5)CC4)c3[nH]2)cc1	1.35 ± 0.039
Cn1cnc2c(F)c(Nc3ccc(Br)cc3F)c(C(=O)NOCCO)cc21	1.29 ± 0.028
Cc1ncc(-c2ccnc(Nc3ccc(S(C)(=O)=O)cc3)n2)n1C(C)C	1.6 ± 0.11
COc1cc2nccc(Oc3ccc(NC(=O)C4(C(=O)Nc5ccc(F)cc5)CC4)cc3)c2cc1OC	1.51 ± 0.029
Cc1nc(Nc2ncc(C(=O)Nc3c(C)cccc3Cl)s2)cc(N2CCN(CCO)CC2)n1 [Dasatinib]	1.85 ± 0.068
CC1=C(C(=O)Nc2cc3cn[nH]c3cc2F)C(c2ccc(C(F)(F)F)cc2)CC(=O)N1 (centres undefined)	1.35 ± 0.057
